# From PubChem
# BAZ2B inh – BAZ2B (human) inhibition. Q9UIF8. AlphaScreen BAZ2B-H3K14Ac peptide displacement. Potency, µM (series often up to 114 µM), hits mostly inhibitors. 360,000 compounds, 4.4% hits. AID 504333; note: nearly all actives have a fitted effect of over 60% in size
#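 AlphaScreen luminescence quantifies BAZ2B engagement of H3K14Ac peptide; the protein and biotinylated peptide are both at 50 nM final, buffer PBS pH 7.4 with 0.01% Tween-20, all steps at room temperature.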
# JMJD2A Tudor inh – inhibitors of human JMJD2A Tudor domain. AID 504339. 390,000 compounds, 4.4% hits. AlphaScreen JMJD2A-Tudor / H3K4me3 peptide binding. Potency, µM (doses to about 114 µM), actives largely listed as inhibitors. O75164; note: nearly all actives have a fitted effect of over 50% in size
# JMJD2E inh – JMJD2E (human) inhibition. JMJD2E catalytic domain, FDH-coupled NADH fluorescence (FDH is formaldehyde dehydrogenase). Potency, µM (titrated, usually from 57.1 µM), hits mostly inhibitors. 230,000 compounds, 1.6% hits; active = well fitted inhibition curve with a large enough effect, not every such curve was filed as active; inconclusive = small, poorly fitted or top-dose-only effect, or another doubt; inactive = no such curve, though single readings can be large or run the other way; note: nearly all actives have a fitted effect of over 50% in size
# HP1b chromo inh – HP1-beta chromodomain-methylated histone interaction inhibition; AlphaScreen HP1-beta / biotin-H3K9me3 peptide binding; Potency, µM (titrated, usually from 114 µM), usual class: inhibitors; 390,000 compounds, 0.56% hits; P83916; note: nearly all actives have a fitted effect of over 70% in size
#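 HP1-beta protein (50 nM final) preincubated 30 min at room temperature with biotinylated H3(1-18)K9me3 peptide (50 nM) in PBS pH 7.4, 0.01% Tween-20, then compound added for 30 min. AlphaScreen streptavidin donor/nickel chelate acceptor beads (10 ug/mL final), 30 min dark, luminescence read.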
# PI5P4Ka inh – inhibitors of human PI5P4K alpha. max response, %. 330,000 compounds, 1.2% hits. PI5P4Kalpha enzyme, ADP-Glo luminescence, 60 min; stronger effect = lower value. AID 652105; active = max response of -50% or lower; inconclusive = between -30% and -50%; inactive = -30% or higher; note: value at the top dose of about 77 µM
# Target sequence (P48426 whole entry, looked up): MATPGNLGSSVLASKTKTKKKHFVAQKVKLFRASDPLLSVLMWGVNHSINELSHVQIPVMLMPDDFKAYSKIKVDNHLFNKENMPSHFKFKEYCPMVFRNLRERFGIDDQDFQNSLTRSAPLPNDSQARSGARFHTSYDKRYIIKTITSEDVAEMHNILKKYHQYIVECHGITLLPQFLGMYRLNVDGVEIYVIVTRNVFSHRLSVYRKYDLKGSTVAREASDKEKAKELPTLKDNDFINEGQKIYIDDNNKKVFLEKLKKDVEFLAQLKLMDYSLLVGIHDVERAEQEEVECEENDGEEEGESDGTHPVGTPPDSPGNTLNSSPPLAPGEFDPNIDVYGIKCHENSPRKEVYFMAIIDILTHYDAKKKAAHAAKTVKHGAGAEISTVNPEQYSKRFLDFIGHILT
#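 Luminescence from ADP-Glo served as readout of PI5P4Kalpha activity in a qHTS format. Reaction: enzyme, substrate, compound, ATP at 5 microM final, 60 min at RT.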
# L3MBTL1 inh – inhibitors of human L3MBTL1; 230,000 compounds, 0.66% hits; Potency, µM (series often up to 57.1 µM), actives largely listed as inhibitors; AlphaScreen L3MBTL1–H3K9me1 peptide binding; note: nearly all actives have a fitted effect of over 60% in size
#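 AlphaScreen assay: L3MBTL1 (50 nM final) was preincubated 30 min at room temperature with biotinylated H3(1-15)K9me1 peptide (75 nM final), then 30 min with library compounds; streptavidin donor and nickel chelate acceptor beads (10 ug/mL final) added, 30 min dark.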
# Hits are given with their value; - = inactive; ? = inconclusive; . = no result given. This is a sample that favours compounds with a hit; in the whole collection about 5.7% have one here. Unless noted, calls come from the whole dose curve; as a rule, active = well fitted inhibition curve with a large enough effect; inconclusive = small, poorly fitted or top-dose-only effect; inactive = no such curve, though single readings can be large or run the other way.
SMILES,BAZ2B inh,JMJD2A Tudor inh,JMJD2E inh,HP1b chromo inh,PI5P4Ka inh,L3MBTL1 inh
Oc1ccc(Cl)cc1C1C=C(c2ccc3c(c2)OCO3)NC(c2ccc(C(F)(F)F)cc2)N1 (stereo unspecified),.,-,.,-,.,.
Oc1csc(Cc2nc(-c3ccc(-c4ccccc4)cc3)cs2)n1,-,-,-,-,-,-
O=C(COC(=O)c1ccccn1)Nc1nc(-c2cccc([N+](=O)[O-])c2)cs1,56.2µM,-,-,-,-,.
O=C1N/C(=C/c2cccn2-c2ccccc2)C(=O)N1Cc1ccccc1F,-,-,-,-,-,-
O=C(CNCc1ccccc1Cl)NCc1ccco1,20µM,-,-,22µM,-,-
CCNC(=S)N(CCc1c(C)[nH]c2ccccc12)Cc1cccnc1,?,?,.,?,-,.
O=C(COC(=O)c1ccccn1)Nc1nc(-c2ccccc2)cs1,50.1µM,79.4µM,.,-,-,.
C=C1CCN(C(C(=O)O)C(C)C)S(=O)(=O)c2ccccc21 (stereo unspecified),.,-,.,-,.,.
O=C1ON=C(c2ccccc2)/C1=C/c1ccc(O)c(O)c1,28µM,14µM,.,8.9µM,-59,.
CCN(CC)CC(=O)n1c2c(c3ccccc31)CCCC2,-,-,?,-,-,-
Cc1ccc(S(=O)(=O)N2CCN(C(=O)CSc3ncn[nH]3)CC2)c(C)c1,-,-,.,-,-,-
COC(=O)c1sc(=S)n(-c2cc(F)ccc2F)c1N,56µM,?,-,?,.,-
C=CCNC(=O)c1ccc(Cn2c(=S)[nH]c3cc4c(cc3c2=O)OCO4)cc1,-,?,-,-,.,-
COc1ccc(NC(C)c2ccccc2)cc1 (stereo unspecified),39.8µM,50.1µM,-,?,-,.
c1ccc(-c2csc(Nc3ccc4c(c3)OCCO4)n2)cc1,50µM,71µM,-,-,-,.
Cc1cc(OCc2nc3ccccc3s2)ccc1N,40µM,?,-,?,-,?
CC(C)C(OC(=O)c1cc2sccc2n1C)C(=O)NCC1CCCO1 (stereo unspecified),-,-,-,-,.,-
Cc1ccc(C(=O)OCC(=O)N(C)C2CCS(=O)(=O)C2)cc1S(=O)(=O)N1CCCCC1 (stereo unspecified),-,-,.,-,-,-
CC(C)C(CCNC1CCN(C)CC1)c1ccc(Cl)cc1 (stereo unspecified),-,56µM,.,-,-,.
CCOC(=O)N1CCC(N2CCN(S(=O)(=O)c3ccc(OC)cc3)CC2)CC1,-,18µM,-,-,-,-
O=C(O)c1cccc(-c2ccc(/C=C3/SC(=Nc4ccccc4)N(Cc4cccnc4)C3=O)o2)c1,50.1µM,44.7µM,.,?,-,.
Cc1csc(CNc2ncnc3ccc(-c4ccoc4)cc23)c1,?,-,.,-,.,-
CCOC(=O)c1c(NC(=O)C2C3C=CC(C3)C2C(=O)O)sc2c1CC(C)CC2 (stereo unspecified),-,-,?,-,-,-
O=C(NC(=S)Nc1ccc(NC(=O)c2ccco2)cc1)c1ccccc1,-,35.5µM,?,-,-,-
COc1ccc(Cn2c(=O)c3cccnc3n(CC(=O)Nc3ccc(C)c(F)c3)c2=O)cc1,-,-,.,-,.,.
SMILES,BAZ2B inh,JMJD2A Tudor inh,JMJD2E inh,HP1b chromo inh,PI5P4Ka inh,L3MBTL1 inh
CCc1ccccc1NC(=O)COC(=O)c1cccs1,-,-,.,-,-,.
CC(=O)NC1=NN(C(C)=O)C(c2ccc(C)cc2)S1 (stereo unspecified),-,-,-,-,-,-
CCOC(=O)c1cc(-c2ccc(C)cc2)n(CCC(=O)NCCN(C)C)c1C,50.1µM,?,-,-,.,-
COc1cccc(/C=C2\SC(=S)N(CCC(=O)N3CCCCC3CCO)C2=O)c1 (stereo unspecified),32µM,?,.,?,-,.
CC(=O)c1c(C)[nH]c(C(=O)Nc2nccs2)c1C,?,22µM,-,-,-,.
O=C(OCC#CCSc1nnc(-c2cccc3ccccc23)o1)c1cc2ccccc2s1,.,-,.,.,.,.
CCN1CCN(c2ccc(N=Cc3ccc(O)cc3O)cc2)CC1,32µM,?,14µM,?,-,-
